In PubChem BioAssay (NCI):
This is part of a sample that, as a whole, favours compounds with a hit. Of some 79,000 tested, about 15% had one in any assay. Calls of active or inactive are those of the source. Rule as the data show it: active = growth inhibition above about 70%; inactive = the rest.

What was measured:
[1] = NCI Yeast Anticancer Drug Screen. Data for the mec2-1 strain (AID 157); settings: S. cerevisiae mec2-1 strain, active compounds read high
Outline: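 Vehicle-treated cultures served as reference for growth inhibition of compound-exposed mec2-1 yeast.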

[2] = NCI Yeast Anticancer Drug Screen. Data for the rad14 strain (AID 159);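 also: 0% = growth of vehicle-treated control cultures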; settings: S. cerevisiae rad14 strain growth inhibition, active compounds read high
Outline: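 Compound-treated yeast with a defined DNA-repair lesion; growth inhibition normalised to vehicle-treated cultures.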

[3] = NCI Yeast Anticancer Drug Screen. Data for the sgs1 mgt1 strain (AID 161);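 also: 0% = growth of cultures given vehicle only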; settings: S. cerevisiae sgs1 mgt1 strain, active compounds read high
Outline: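 Genetically altered yeast, compound exposure, growth inhibition relative to vehicle.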

[4] = NCI Yeast Anticancer Drug Screen. Data for the CLN2oe strain (AID 163);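 also: 0% = growth of vehicle-only control cultures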; settings: S. cerevisiae CLN2oe strain, active compounds read high
Outline: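 Inhibition relative to vehicle-treated yeast is reported. Cells: strain with genetic alteration in cell-cycle control, grown with compound.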

[5] = NCI Yeast Anticancer Drug Screen. Data for the cln2 rad14 strain (AID 165);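 also: 0% = growth equal to vehicle treated cultures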; settings: S. cerevisiae cln2 rad14 strain, active compounds read high
Outline: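 Each compound was tested on cln2 rad14 yeast. Inhibition of growth was calculated against vehicle-exposed controls.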

[6] = NCI Yeast Anticancer Drug Screen. Data for the bub3 strain (AID 167); settings: S. cerevisiae bub3 mutant strain, active compounds read high
Outline: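 Growth of a checkpoint-deficient yeast mutant is measured after compound exposure. Values represent inhibition relative to vehicle.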

[7] = NCI Yeast Anticancer Drug Screen. Data for the wt2 strain (AID 169);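 also: 0% = growth of vehicle-treated yeast cultures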; settings: S. cerevisiae wt2 strain growth inhibition, active compounds read high
Outline: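 Inhibition of yeast growth was determined after compound treatment, normalised to controls receiving only vehicle.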

[8] = NCI Yeast Anticancer Drug Screen. Data for the mlh1 strain (AID 171);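 also: 0% = growth of vehicle-treated control cultures of the same strain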; settings: S. cerevisiae mlh1 strain growth inhibition, active compounds read high
Outline: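 Vehicle-normalised growth inhibition of a repair- or checkpoint-altered yeast strain following compound treatment.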

[9] = NCI Yeast Anticancer Drug Screen. Data for the sgs1 strain (AID 173);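 also: 0% = growth of vehicle-only control cultures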; settings: S. cerevisiae sgs1 mutant, active compounds read high
Outline: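 Screen format: yeast with repair or checkpoint alterations, compound exposure, growth read relative to vehicle.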

[10] = NCI Yeast Anticancer Drug Screen. Data for the mlh1 rad18 strain (AID 175); settings: S. cerevisiae mlh1 rad18 strain growth inhibition, active compounds read high
Outline: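 Vehicle-treated cultures served as the reference for growth inhibition in a yeast strain carrying DNA damage repair alterations exposed to each compound.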

[11] = NCI Yeast Anticancer Drug Screen. Data for the rad18 strain (AID 177); settings: S. cerevisiae rad18 mutant growth inhibition, active compounds read high
Outline: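 Test articles were incubated with altered yeast defective in DNA damage repair. Results are given as inhibition of growth versus vehicle.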

[12] = NCI Yeast Anticancer Drug Screen. Data for the rad52 strain (AID 147);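 also: 0% = growth of vehicle-treated control cultures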; settings: S. cerevisiae rad52 mutant growth inhibition, active compounds read high
Outline: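 Vehicle-treated cultures served as the reference for growth inhibition of compound-exposed yeast bearing a DNA repair mutation.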

[13] = NCI Yeast Anticancer Drug Screen. Data for the wt1 strain (AID 149);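 also: 0% = growth of vehicle-treated wt1 cultures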; settings: S. cerevisiae wt1 strain (SPY 50644) growth inhibition, active compounds read high
Outline: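 Readout: yeast growth inhibition, normalised to vehicle controls, in the wt1 strain exposed to test compounds.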

[14] = NCI Yeast Anticancer Drug Screen. Data for the rad50EPP+ strain (AID 151);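 also: 0% = growth of vehicle-treated control cultures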; settings: S. cerevisiae rad50 mutant strain, active compounds read high
Outline: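 In this screen, rad50EPP+ yeast were exposed to compounds. Growth inhibition was scored against vehicle-treated controls.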

[15] = NCI Yeast Anticancer Drug Screen. Data for the rad50 strain (AID 155);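 also: 0% = growth of vehicle-only cultures of the same strain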; settings: S. cerevisiae rad50 strain growth inhibition, active compounds read high
Outline: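 Compounds were tested on a yeast strain with an engineered DNA damage repair alteration; the reported value is growth inhibition normalised to vehicle treatment.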

[16] = at 5.0 µM (retest, dose inferred, filed as 0.5)
[17] = at 50.0 µM (retest, dose inferred, filed as 5.0)

Measured: growth inhibition

CCOP(=O)(CC(C)P(=O)(OCC)OCC)OCC.C[CH2][Sn]([Cl])([Cl])[CH2]C (stereo unspecified)
inactive: [2]; at 1.2 µM -3% | [2]; at 3.7 µM 1% | [2]; at 11.0 µM 4% | [2]; at 33.0 µM 19% | [3]; [16] 11% | [3]; [17] 4% | [3]; at 50.0 µM 68.2% | [4]; at 1.2 µM -6% | [4]; at 3.7 µM -5% | [4]; at 11.0 µM 7% | [5]; [16] 6% | [5]; [17] 52% | [5]; at 50.0 µM 50.1% | [6]; at 1.2 µM -2% | [6]; at 3.7 µM 1% | [6]; [16] -9% | [6]; at 11.0 µM 5% | [6]; at 33.0 µM 55% | [6]; [17] 53% | [7]; at 1.2 µM -1% | [7]; at 3.7 µM -2% | [7]; at 11.0 µM 2% | [8]; at 1.2 µM 0% | [8]; at 3.7 µM 2% | [8]; at 11.0 µM 8% | [8]; at 33.0 µM 69% | [9]; at 1.2 µM -8% | [9]; at 3.7 µM 4% | [9]; at 11.0 µM 14% | [10]; [16] -2% | [10]; [17] 28% | [10]; at 50.0 µM 62.7% | [11]; at 1.2 µM -2% | [11]; at 3.7 µM 4% | [11]; at 11.0 µM 24%
active: [1]; at 100.0 µM 93% | [2]; at 100.0 µM 76% | [4]; at 33.0 µM 72% | [4]; at 100.0 µM 93% | [6]; at 50.0 µM 84.1% | [6]; at 100.0 µM 91% | [7]; at 33.0 µM 76% | [7]; at 100.0 µM 94% | [8]; at 100.0 µM 95% | [9]; at 33.0 µM 85% | [9]; at 100.0 µM 95% | [11]; at 33.0 µM 75% | [11]; at 100.0 µM 92%

C[CH2][Sn]([CH2]C)([O]S(C)(=O)=O)[O]S(C)(=O)=O
inactive: [12]; at 1.2 µM -24% | [12]; at 3.7 µM -17% | [12]; at 11.0 µM -24% | [12]; at 33.0 µM -10% | [12]; at 100.0 µM 11% | [13]; at 1.2 µM -27% | [13]; at 3.7 µM -9% | [13]; at 11.0 µM -15% | [13]; at 33.0 µM -12% | [13]; at 100.0 µM -2% | [14]; at 1.2 µM -28% | [14]; at 3.7 µM -30% | [14]; at 11.0 µM -25% | [14]; at 33.0 µM -14% | [14]; at 100.0 µM -19% | [15]; at 1.2 µM -21% | [15]; at 3.7 µM -6% | [15]; [16] 18% | [15]; at 11.0 µM -15% | [15]; at 33.0 µM -20% | [15]; [17] 57% | [15]; at 100.0 µM 6% | [1]; at 1.2 µM -15% | [1]; at 3.7 µM -4% | [1]; [16] 13% | [1]; at 11.0 µM -9% | [1]; at 33.0 µM -4% | [1]; [17] 58% | [1]; at 100.0 µM 16% | [2]; at 1.2 µM -21% | [2]; at 3.7 µM -18% | [2]; at 11.0 µM -17% | [2]; at 33.0 µM -10% | [2]; at 100.0 µM -9% | [3]; [16] 14% | [3]; [17] 58% | [3]; at 50.0 µM 50% | [4]; at 1.2 µM -78% | [4]; at 3.7 µM -94% | [4]; at 11.0 µM -65% | [4]; at 33.0 µM -103% | [4]; at 100.0 µM -62% | [5]; [16] 6% | [5]; [17] 18% | [5]; at 50.0 µM 46.2% | [6]; at 1.2 µM -28% | [6]; at 3.7 µM -25% | [6]; [16] 36% | [6]; at 11.0 µM -17% | [6]; at 33.0 µM -27% | [6]; [17] 50% | [6]; at 50.0 µM 45.5% | [6]; at 100.0 µM 24% | [7]; at 1.2 µM -56% | [7]; at 3.7 µM -44% | [7]; at 11.0 µM -46% | [7]; at 33.0 µM 3% | [7]; at 100.0 µM 55% | [8]; at 1.2 µM -51% | [8]; at 3.7 µM -29% | [8]; at 11.0 µM -33% | [8]; at 33.0 µM -37% | [8]; at 100.0 µM 0% | [9]; at 1.2 µM -27% | [9]; at 3.7 µM -16% | [9]; at 11.0 µM -22% | [9]; at 33.0 µM -7% | [9]; at 100.0 µM 15% | [10]; [16] 33% | [10]; at 50.0 µM 56.6% | [11]; at 1.2 µM -28% | [11]; at 3.7 µM -19% | [11]; at 11.0 µM -13% | [11]; at 33.0 µM -15% | [11]; at 100.0 µM 25%
active: [15]; at 50.0 µM 76.2% | [1]; at 50.0 µM 85.3% | [10]; [17] 80%
